Screens: PubChem, The Scripps Research Institute Molecular Screening Center
A selection: hits, their analogues and other compounds. The true share with any hit is near 4.1%.
hcDAF-12 act: H. contortus DAF-12 nuclear receptor activators, primary screen, cell-based, luminescence, HEK293, lit1-tk-luc reporter | HEK293 hcDAF-12 lit1-tk-luc reporter; 0% DMSO, 100% Δ7-dafachronic acid | activation, % at 6.8 µM | 370,000 compounds, 1.4% hits | AID 652067, 2013;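 active = activation above the mean of all tested compounds plus 3 SD, cut at about 5.5% in these data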
DAX1 inh-1: DAX1 (NR0B1) inhibitors on StAR promoter, primary screen, cell-based, luminescence, SF-1 (NR5A1), full-length DAX-1 | 370,000 compounds, 1.1% hits | AID 652010, 2013 | inhibition, % at 6.8 µM | HEK293T StAR-luciferase reporter, SF-1/DAX-1 repression relief;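 active = inhibition above the mean over all tested compounds plus 3 SD, cut at about 3.6% in these data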;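 note: higher inhibition means more luminescence from relief of DAX-1 repression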
hgDAF12 agonist: H. glycines DAF-12 receptor agonists, primary screen, cell-based, luminescence, HEK293, GAL4 fusion, UAS-luciferase. Nuclear hormone receptor DAF-12 (Heterodera glycines), GAL4 fusion. HEK293 GAL4-hgDAF12 UAS-luciferase reporter, agonist luminescence; normalized to butyrate control. activation, % at 6.8 µM. 370,000 compounds, 1.8% hits;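 active = activation above a cutoff set at the mean of all screened compounds plus 3 SD, cut at about 10% in these data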
DAX1 inh-2: DAX1 (NR0B1) inhibitors, primary screen, cell-based, HEK293, Gal4-DAX1, luciferase luminescence | 340,000 compounds, 0.99% hits | HEK293 Gal4-DAX1 luciferase reporter | inhibition, % at 6.75 µM | AID 504766, 2011;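 active = inhibition above the mean over all tested compounds plus 3 SD, cut at about 4.2% in these data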;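 note: inhibition shows as a rise in luminescence from relieved DAX1 repression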
Target sequence (P51843 207-470 limits assumed): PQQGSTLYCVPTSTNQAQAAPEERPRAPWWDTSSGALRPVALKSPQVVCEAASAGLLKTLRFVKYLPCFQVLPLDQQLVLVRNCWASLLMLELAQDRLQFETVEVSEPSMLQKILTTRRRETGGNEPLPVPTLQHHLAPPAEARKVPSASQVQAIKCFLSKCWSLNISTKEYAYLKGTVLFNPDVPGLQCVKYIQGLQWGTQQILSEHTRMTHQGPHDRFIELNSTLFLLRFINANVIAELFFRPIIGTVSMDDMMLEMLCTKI
ssDAF-12 act: S. stercoralis DAF-12 nuclear receptor activators, primary screen, cell-based, luminescence, HEK293, GRIP1 co-expression, lit1-tk-luc; Nuclear hormone receptor DAF-12 (Strongyloides stercoralis); HEK293 ssDAF-12/GRIP1 lit1-tk-luc reporter; % of 3 µM dafachronic acid response; activation, % at 6.8 µM; 370,000 compounds, 1% hits; AID 652126, 2013;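 active = activation above the mean over all tested compounds plus 3 SD, cut at about 0.9% in these data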
DAX1 conf: DAX1 (NR0B1) inhibitors relieving SF-1 repression, confirmation, cell-based, luminescence, HEK293T, full-length DAX-1, SF-1 activated StAR promoter; AID 652134, 2013; HEK293T StAR-promoter luciferase reporter, SF-1/DAX-1 repression; shares compounds with DAX1 inh-1; 2,400 compounds, 87% hits; inhibition, % at 6.8 µM;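 active = inhibition above the average of every tested compound plus 3 SD, cut at about 3.8% in these data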
SF1 mutant ctr: StAR reporter signal changes without DAX1, counter-screen for DAX1 inhibitor project, cell-based, luminescence, AF-2 mutant SF-1, transactivation | shares compounds with DAX1 inh-1 | HEK293 StAR-luciferase, SF-1 AF2 mutant | inhibition, % at 6.8 µM | 2,400 compounds, 78% hits;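 active = inhibition above the mean of all tested compounds plus 3 SD, cut at about 3% in these data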
LXR ag: LXR agonists, Gal4 luciferase reporter, confirmation, counter-screen for hcDAF-12 agonist project, cell-based, luminescence, HEK293, H. contortus campaign; shares compounds with hcDAF-12 act; HEK293 Gal4-LXR tk-luc reporter, 24 h; normalized: DMSO 0%, positive control 100%; activation, % at 6.8 µM; 3,400 tested, under 10 active; AID 743027, 2013;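 active = mean percent activation of the reporter above a cutoff set as the average over tested compounds plus their standard deviation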
Target sequence (P55055 whole entry, looked up, the tested form may be a part): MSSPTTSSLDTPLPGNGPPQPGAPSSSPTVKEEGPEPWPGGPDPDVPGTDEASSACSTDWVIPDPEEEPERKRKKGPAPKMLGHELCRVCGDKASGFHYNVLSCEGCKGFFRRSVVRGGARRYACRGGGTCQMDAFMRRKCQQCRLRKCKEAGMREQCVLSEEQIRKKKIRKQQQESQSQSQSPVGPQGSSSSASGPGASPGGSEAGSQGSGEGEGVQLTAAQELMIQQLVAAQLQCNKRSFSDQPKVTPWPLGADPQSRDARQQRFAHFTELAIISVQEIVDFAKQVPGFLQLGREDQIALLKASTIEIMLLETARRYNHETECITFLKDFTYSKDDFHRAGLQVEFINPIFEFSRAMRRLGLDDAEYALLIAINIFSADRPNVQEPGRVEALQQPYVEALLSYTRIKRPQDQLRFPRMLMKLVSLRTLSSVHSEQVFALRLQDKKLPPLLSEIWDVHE
hcDAF12 ag: H. contortus DAF-12 receptor agonists, confirmation, cell-based, luminescence, HEK293, lit1-tk-luc, triplicate; shares compounds with hcDAF-12 act; HEK293 hcDAF-12 lit1-tk-luc reporter; % of Δ7-dafachronic acid response; activation, % at 6.8 µM; 3,400 compounds, 61% hits;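 active = mean activation across triplicate tests above the threshold derived from the earlier primary screen, cut at about 5.5% in these data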
hgDAF12 conf: H. glycines DAF-12 receptor agonists, confirmation, cell-based, luminescence, HEK293, GAL4-LBD fusion | shares compounds with hgDAF12 agonist | HEK293 GAL4-hgDAF12 luciferase reporter, agonist mode; percent of butyrate response | activation, % at 6.8 µM | 3,300 compounds, 80% hits;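 active = mean activation over triplicate wells above the hit cutoff derived from the earlier primary screen, cut at about 11% in these data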
LXRb DAF12 ctr: LXR agonists, Gal4 luciferase reporter, confirmation, counter-screen for hgDAF-12 agonist project, cell-based, luminescence, HEK293, H. glycines campaign; shares compounds with hgDAF12 agonist; 24 h; activation, % at 6.8 µM; 3,300 tested, under 10 active; AID 743051, 2013;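 active = mean activation of the triplicate above a set limit carried over from the primary screen, none filed active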
Hits are given with their value; i = inactive; nt = no result shown.

SMILES | hcDAF-12 act | DAX1 inh-1 | hgDAF12 agonist | DAX1 inh-2 | ssDAF-12 act | DAX1 conf | SF1 mutant ctr | LXR ag | hcDAF12 ag | hgDAF12 conf | LXRb DAF12 ctr
COc1ccc(/C=N/N=C(\N)c2nonc2N)cc1 | 12 | 8.7 | 16 | i | i | 14 | 5.9 | i | 6.6 | 16 | i
C(=N\Nc1nc2ccccc2s1)/c1cccs1 | 20 | 7.0 | 16 | i | 3.3 | 18 | 12 | i | 17 | 24 | i
Cc1csc(-c2nc3ccccc3n2C(C(=O)NC(C)(C)C)c2cc3ccccc3o2)c1 (centres undefined) | 9.4 | 11 | 16 | nt | 1.9 | 6.6 | 6.0 | i | 11 | 18 | i
O=C(NCCc1nc2ccccc2n1CCOc1cc(F)ccc1F)C1CCCCC1 | i | nt | i | nt | i | nt | nt | nt | nt | nt | nt
O=C(Nc1ccccn1)c1ccc2c(=O)n3c(nc2c1)CCCCC3 | i | 6.2 | 20 | i | i | 7.7 | 3.8 | nt | nt | 15 | i
O/C(=C\c1ccc2ccccc2n1)c1ccc(O)cc1O | 8.9 | 5.3 | 24 | i | 1.4 | 16 | 7.1 | i | 10 | 22 | i
O=C(/C=C/c1ccc([N+](=O)[O-])cc1)Nc1ncc([N+](=O)[O-])s1 | 12 | 7.4 | 27 | i | i | i | i | i | 5.8 | i | i
COC1=C[C@H](C(=O)N[C@H]2CCCC[C@@H]2NC(C)=O)[C@H](C)[C@@H](c2ccccc2)CC1=O | i | i | i | nt | i | nt | nt | nt | nt | nt | nt
O=C(O)c1ccc(N/N=C/c2cccc(F)c2)cc1 | 7.1 | 6.3 | 20.5 | i | 1.2 | 14.8 | 8.3 | i | 10.0 | nt | nt
CCN1CCN(c2ccc(NC(=O)c3ccco3)cc2)CC1 | i | 8.0 | 14 | i | i | 4.9 | 5.4 | nt | nt | 13 | i
COc1ccc(Oc2c(Cl)cnn(-c3cc(C)cc(C)c3)c2=O)cc1 | i | nt | i | nt | i | nt | nt | nt | nt | nt | nt
Cc1cc(C)cc(NC(=O)OC2CCC23CCCCC3)c1 (centres undefined) | i | i | i | nt | i | nt | nt | nt | nt | nt | nt
C[C@H]1[C@@H]2C[C@@]3(O[C@H](c4ccccn4)N=C3C[C@@H]1c1ccccc1)N(Cc1ccncc1)C2=O | i | i | i | nt | i | nt | nt | nt | nt | nt | nt
COCCNC(=O)c1nc2ccccc2s1 | i | i | i | i | i | nt | nt | nt | nt | nt | nt
COC(=O)C1=C(C)N(Cc2cccc(C(F)(F)F)c2)C(=NCc2cc(OC)c(OC)c(OC)c2)NC1c1ccc(Cl)cc1 (centres undefined) | i | i | i | nt | i | nt | nt | nt | nt | nt | nt
COc1ccc(CCNC(=O)c2cc(-c3ccncc3)nc3c(Cl)cccc23)cc1OC | i | i | i | i | i | nt | nt | nt | nt | nt | nt
CN1CCN(c2ccc(NC(=O)Cc3ccccc3)cc2)CC1 | i | i | i | i | i | nt | nt | nt | nt | nt | nt
O=C(Nc1ncccc1O)c1cc2ccccc2o1 | 8.6 | 27 | 39 | i | i | 27 | 14 | i | i | 29 | i
O=C(Nc1ccc2c(c1)OCO2)c1ccc2sc([C@@H]3O[C@H](CO)[C@@H](O)[C@H]3O)nc2c1 | i | i | i | nt | i | nt | nt | nt | nt | nt | nt
O=C(NC1CCCCN(Cc2ccc(Cl)cc2)C1=O)c1c(F)cccc1F (centres undefined) | i | i | i | nt | i | nt | nt | nt | nt | nt | nt
CCNC(=S)NNC(=O)c1cnccn1 | i | i | i | nt | i | nt | nt | nt | nt | nt | nt
O=C(NNCc1ccccc1)c1ccccc1 | i | 6.1 | 16.1 | i | i | 12.6 | 5.8 | nt | nt | 12.1 | i
CC(C)C[C@H](NC(=O)OCC1c2ccccc2-c2ccccc21)C(=O)O | i | 5.8 | 16 | i | i | 6.6 | 5.8 | nt | nt | 12 | i
COc1ccc(-c2cc(OC)c3ccccc3n2)cc1 | i | i | i | i | i | nt | nt | nt | nt | nt | nt
CN(C)c1ccc(N=Nc2nccs2)cc1 | 9.7 | 7.0 | 18 | i | 2.2 | 16 | 5.9 | i | 11 | 20 | i
SMILES | hcDAF-12 act | DAX1 inh-1 | hgDAF12 agonist | DAX1 inh-2 | ssDAF-12 act | DAX1 conf | SF1 mutant ctr | LXR ag | hcDAF12 ag | hgDAF12 conf | LXRb DAF12 ctr
CC(=O)c1ccc(N=Nc2ccc(C)cc2)cc1 | 6.4 | 6.6 | 15 | i | i | 9.5 | i | nt | nt | i | i
Cc1ccc(-c2cnc3cc(C)nn3c2)cc1 | 5.9 | 9.7 | 18 | i | i | 11 | 5.2 | nt | nt | 12 | i
Nc1nc2nn(-c3ccccc3)nc2c(=O)[nH]1 | i | i | i | i | i | nt | nt | nt | nt | nt | nt
COc1cccc2nc3c(C(=O)NCCN(C)C)cccc3cc12 | i | i | i | i | i | nt | nt | nt | nt | nt | nt
c1csc(-c2nnc(-c3ccc(N4CCOCC4)cc3)o2)c1 | 5.8 | 5.1 | 15.2 | i | i | 14.2 | 6.2 | nt | nt | 18.9 | i
CCCn1c(C)cc(C(=O)COC(=O)c2nccnc2N)c1C | 7.4 | 5.7 | 12.6 | i | 1.3 | 14.9 | 5.6 | i | 5.9 | nt | nt
O=C(NC1CCCCC1)c1ccc(-c2ccccc2[N+](=O)[O-])o1 | 7.9 | 9.3 | 15 | i | 1.1 | 8.9 | 5.5 | i | 7.3 | 14 | i
COc1ccc2nc(C(c3ccc(C)cc3)n3c(-c4ccccc4Br)nc4ccccc43)[nH]c2c1 (centres undefined) | i | 5.8 | 14.0 | nt | i | 8.5 | 5.5 | nt | nt | 16.5 | i
